# Test results reported in PMC7862700, “An all-to-all approach to the identification of sequence-specific readers for epigenetic DNA modifications on cytosine”.
# Tests used:
# Test in all cases: DAPPL (digital affinity profiling via proximity ligation, sequencing); 10 mM Tris-HCl pH 7.5, 50 mM NaCl, 1 mM DTT, 4% glycerol, room temperature, 30 min; GST-TFs on glutathione beads, 16-mer random dsDNA library, 0.1% formaldehyde crosslink after washing; high values mean tight binding
# FLI1 = molecular target: T1, FLI1 (Homo sapiens, UniProt Q01543 1-452); conditions: protein: recombinant; tags: N-terminal GST; dsDNA, one strand shown
# T1 sequence: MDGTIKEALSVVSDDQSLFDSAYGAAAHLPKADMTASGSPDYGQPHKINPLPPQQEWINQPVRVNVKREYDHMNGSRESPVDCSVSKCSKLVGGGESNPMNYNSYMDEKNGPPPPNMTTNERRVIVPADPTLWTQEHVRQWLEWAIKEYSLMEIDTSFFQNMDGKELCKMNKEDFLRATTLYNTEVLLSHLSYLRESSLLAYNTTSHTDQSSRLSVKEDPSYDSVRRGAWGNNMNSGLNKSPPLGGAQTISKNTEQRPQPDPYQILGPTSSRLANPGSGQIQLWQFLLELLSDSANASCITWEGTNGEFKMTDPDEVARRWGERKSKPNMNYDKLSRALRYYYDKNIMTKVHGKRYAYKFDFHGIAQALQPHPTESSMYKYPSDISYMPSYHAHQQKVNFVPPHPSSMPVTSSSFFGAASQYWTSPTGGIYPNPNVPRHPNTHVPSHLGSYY
# How it was run: (§1)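 Each value of binding signal is a hexamer's read frequency for a factor divided by the same hexamer's frequency in the tag-only sample. Barcoded, bead-captured GST fusions of human transcription factors made in yeast were pooled with that sample and incubated with 200 nmole of a random double-stranded 16-mer DNA library in Tris/NaCl/DTT/glycerol buffer at room temperature for 30 min. Washing, 0.1% formaldehyde crosslinking, proximity ligation, PCR and Illumina NextSeq500 sequencing followed.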
# ELK1 = molecular target: T2, ELK1 (Homo sapiens, UniProt P19419 1-428); conditions: protein: recombinant; tags: N-terminal GST; dsDNA, one strand shown
# T2 sequence: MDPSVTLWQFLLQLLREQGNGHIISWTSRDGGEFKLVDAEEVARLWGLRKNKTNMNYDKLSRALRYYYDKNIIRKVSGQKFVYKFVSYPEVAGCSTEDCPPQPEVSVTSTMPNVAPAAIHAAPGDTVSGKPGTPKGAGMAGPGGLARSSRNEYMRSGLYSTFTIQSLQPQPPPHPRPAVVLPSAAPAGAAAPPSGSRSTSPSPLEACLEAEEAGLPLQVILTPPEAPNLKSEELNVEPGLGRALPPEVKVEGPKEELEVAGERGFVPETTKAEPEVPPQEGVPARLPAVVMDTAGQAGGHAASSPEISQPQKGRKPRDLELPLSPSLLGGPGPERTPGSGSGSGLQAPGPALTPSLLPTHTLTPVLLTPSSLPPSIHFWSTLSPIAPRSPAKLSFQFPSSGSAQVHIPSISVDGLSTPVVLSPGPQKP
# How it was run: as §1
# GABPA = molecular target: T3, GABPA (Homo sapiens, UniProt Q06546 1-454); conditions: protein: recombinant; tags: N-terminal GST; dsDNA, one strand shown
# T3 sequence: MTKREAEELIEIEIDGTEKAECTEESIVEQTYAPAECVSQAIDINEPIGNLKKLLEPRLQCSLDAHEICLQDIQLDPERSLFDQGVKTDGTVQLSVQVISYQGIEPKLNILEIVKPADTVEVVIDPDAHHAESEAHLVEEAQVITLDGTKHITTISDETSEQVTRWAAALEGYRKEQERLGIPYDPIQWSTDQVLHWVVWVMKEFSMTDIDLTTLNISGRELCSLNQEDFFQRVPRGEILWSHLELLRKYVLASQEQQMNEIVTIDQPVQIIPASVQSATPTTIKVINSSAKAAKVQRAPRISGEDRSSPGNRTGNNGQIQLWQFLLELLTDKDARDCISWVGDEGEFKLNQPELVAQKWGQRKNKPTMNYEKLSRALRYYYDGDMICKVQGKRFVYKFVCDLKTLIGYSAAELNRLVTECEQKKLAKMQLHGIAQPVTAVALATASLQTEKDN
# How it was run: as §1
# ERG = molecular target: T4, ERG (Homo sapiens, UniProt P11308 1-479); conditions: protein: recombinant; tags: N-terminal GST; dsDNA, one strand shown
# T4 sequence: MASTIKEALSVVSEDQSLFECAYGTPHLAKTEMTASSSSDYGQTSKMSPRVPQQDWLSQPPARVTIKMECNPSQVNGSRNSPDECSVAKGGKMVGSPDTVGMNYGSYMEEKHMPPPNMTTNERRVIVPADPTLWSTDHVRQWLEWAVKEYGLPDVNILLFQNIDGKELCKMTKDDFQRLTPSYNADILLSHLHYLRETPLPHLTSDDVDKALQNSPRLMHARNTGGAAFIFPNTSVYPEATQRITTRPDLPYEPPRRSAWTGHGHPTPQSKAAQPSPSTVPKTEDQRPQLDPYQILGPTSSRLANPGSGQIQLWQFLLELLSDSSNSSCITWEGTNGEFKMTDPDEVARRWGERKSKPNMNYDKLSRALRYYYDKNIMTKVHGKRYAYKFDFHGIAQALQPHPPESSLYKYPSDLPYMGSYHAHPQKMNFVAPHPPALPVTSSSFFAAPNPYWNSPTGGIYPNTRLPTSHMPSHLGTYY
# How it was run: as §1
# ELF1 = ELF1 (Homo sapiens, UniProt P32519 1-619); conditions: protein: recombinant; tags: N-terminal GST; dsDNA, one strand shown
# How it was run: as §1
# EHF = molecular target: T5, EHF (Homo sapiens, UniProt Q9NZC4 1-300); conditions: protein: recombinant; tags: N-terminal GST; dsDNA, one strand shown
# T5 sequence: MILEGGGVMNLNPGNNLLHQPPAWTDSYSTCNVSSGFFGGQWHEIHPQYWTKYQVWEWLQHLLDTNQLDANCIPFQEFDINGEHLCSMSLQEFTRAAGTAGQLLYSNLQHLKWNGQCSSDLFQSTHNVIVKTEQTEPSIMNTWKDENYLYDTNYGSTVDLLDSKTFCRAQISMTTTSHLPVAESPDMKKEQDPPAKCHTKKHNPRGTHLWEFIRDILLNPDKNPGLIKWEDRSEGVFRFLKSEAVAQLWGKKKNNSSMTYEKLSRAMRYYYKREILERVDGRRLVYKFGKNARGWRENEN
# How it was run: as §1
# SPI1 = SPI1 (Homo sapiens, UniProt P17947 1-270); conditions: protein: recombinant; tags: N-terminal GST; dsDNA, one strand shown
# How it was run: as §1
# SPIB = SPIB (Homo sapiens, UniProt Q01892 1-262); conditions: protein: recombinant; tags: N-terminal GST; dsDNA, one strand shown
# How it was run: as §1
# ELK3 = molecular target: T6, ELK3 (Homo sapiens, UniProt P41970 1-407); conditions: protein: recombinant; tags: N-terminal GST; dsDNA, one strand shown
# T6 sequence: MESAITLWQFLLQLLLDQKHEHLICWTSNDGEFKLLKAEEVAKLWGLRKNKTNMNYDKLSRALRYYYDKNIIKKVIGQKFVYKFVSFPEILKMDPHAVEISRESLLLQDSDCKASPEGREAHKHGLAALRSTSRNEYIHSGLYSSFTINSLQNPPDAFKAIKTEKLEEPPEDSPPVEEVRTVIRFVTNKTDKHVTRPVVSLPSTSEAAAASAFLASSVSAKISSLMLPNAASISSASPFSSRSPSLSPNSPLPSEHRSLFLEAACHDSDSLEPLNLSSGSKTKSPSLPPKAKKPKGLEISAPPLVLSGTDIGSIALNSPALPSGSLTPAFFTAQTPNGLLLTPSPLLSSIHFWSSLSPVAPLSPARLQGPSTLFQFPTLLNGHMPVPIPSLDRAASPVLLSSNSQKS
# How it was run: as §1
# FEV = molecular target: T7, FEV (Homo sapiens, UniProt Q99581 1-238); conditions: protein: recombinant; tags: N-terminal GST; dsDNA, one strand shown
# T7 sequence: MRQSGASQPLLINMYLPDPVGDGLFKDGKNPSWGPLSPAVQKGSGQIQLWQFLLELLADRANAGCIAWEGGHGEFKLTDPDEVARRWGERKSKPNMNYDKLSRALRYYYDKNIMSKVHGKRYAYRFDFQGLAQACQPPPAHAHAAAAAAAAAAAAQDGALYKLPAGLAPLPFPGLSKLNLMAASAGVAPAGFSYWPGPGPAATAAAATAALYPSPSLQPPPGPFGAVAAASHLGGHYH
# How it was run: as §1
# ETV5 = ETV5 (Homo sapiens, UniProt P41161 1-510); conditions: protein: recombinant; tags: N-terminal GST; dsDNA, one strand shown
# How it was run: as §1
# HSF1 = HSF1 (Homo sapiens, UniProt Q00613 1-529); conditions: protein: recombinant; tags: N-terminal GST; chain copies: 3; dsDNA, one strand shown
# How it was run: as §1
# SPIC = molecular target: T8, SPIC (Homo sapiens, UniProt Q8N5J4 1-248); conditions: protein: recombinant; tags: N-terminal GST; dsDNA, one strand shown
# T8 sequence: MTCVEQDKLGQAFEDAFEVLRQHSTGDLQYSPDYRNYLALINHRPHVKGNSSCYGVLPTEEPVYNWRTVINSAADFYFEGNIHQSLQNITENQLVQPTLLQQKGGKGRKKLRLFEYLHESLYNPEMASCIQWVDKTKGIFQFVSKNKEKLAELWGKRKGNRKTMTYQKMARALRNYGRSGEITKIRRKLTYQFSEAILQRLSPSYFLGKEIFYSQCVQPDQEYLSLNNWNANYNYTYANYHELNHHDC
# How it was run: as §1
# ELF4 = ELF4 (Homo sapiens, UniProt Q99607 1-663); conditions: protein: recombinant; tags: N-terminal GST; dsDNA, one strand shown
# How it was run: as §1
# ELK4 = molecular target: T9, ELK4 (Homo sapiens, UniProt P28324-2 1-405); conditions: protein: recombinant; tags: N-terminal GST; dsDNA, one strand shown
# T9 sequence: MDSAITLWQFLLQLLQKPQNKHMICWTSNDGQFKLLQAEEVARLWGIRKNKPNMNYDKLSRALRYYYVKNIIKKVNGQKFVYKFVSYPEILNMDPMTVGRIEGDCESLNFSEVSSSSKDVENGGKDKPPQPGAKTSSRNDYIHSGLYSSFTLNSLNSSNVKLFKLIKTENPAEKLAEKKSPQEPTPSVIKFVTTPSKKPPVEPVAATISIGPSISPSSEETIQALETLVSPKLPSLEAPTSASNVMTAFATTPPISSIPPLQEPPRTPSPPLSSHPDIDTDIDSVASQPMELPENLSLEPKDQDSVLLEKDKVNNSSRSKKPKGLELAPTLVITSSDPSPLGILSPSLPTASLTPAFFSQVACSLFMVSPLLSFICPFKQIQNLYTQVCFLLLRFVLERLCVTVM
# How it was run: as §1
# ETV2 = molecular target: T10, ETV2 (Homo sapiens, UniProt O00321 1-342); conditions: protein: recombinant; tags: N-terminal GST; dsDNA, one strand shown
# T10 sequence: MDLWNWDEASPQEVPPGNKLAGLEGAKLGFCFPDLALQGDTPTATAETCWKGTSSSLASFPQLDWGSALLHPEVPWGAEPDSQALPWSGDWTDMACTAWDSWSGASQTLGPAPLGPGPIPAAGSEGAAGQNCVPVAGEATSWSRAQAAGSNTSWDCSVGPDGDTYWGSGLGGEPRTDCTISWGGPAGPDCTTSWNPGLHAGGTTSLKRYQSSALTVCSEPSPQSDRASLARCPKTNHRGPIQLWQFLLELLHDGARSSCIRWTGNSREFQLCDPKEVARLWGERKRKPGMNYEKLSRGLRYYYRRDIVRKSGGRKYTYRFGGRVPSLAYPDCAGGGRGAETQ
# How it was run: as §1
# ELF3 = molecular target: T11, ELF3 (Homo sapiens, UniProt P78545 1-371); conditions: protein: recombinant; tags: N-terminal GST; dsDNA, one strand shown
# T11 sequence: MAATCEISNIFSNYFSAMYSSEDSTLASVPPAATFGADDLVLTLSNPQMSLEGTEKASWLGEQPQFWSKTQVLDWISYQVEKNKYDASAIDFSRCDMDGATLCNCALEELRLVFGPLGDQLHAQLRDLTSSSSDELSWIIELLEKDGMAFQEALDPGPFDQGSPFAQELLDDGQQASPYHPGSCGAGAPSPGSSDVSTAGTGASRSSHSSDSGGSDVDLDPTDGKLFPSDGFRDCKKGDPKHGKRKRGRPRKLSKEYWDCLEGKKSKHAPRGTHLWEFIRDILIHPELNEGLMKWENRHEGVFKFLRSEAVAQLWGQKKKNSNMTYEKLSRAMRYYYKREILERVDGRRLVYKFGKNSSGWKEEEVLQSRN
# How it was run: as §1
# ETV1 = ETV1 (Homo sapiens, UniProt P50549 1-477); conditions: protein: recombinant; tags: N-terminal GST; dsDNA, one strand shown
# How it was run: as §1
# Chain of ELF1 (P32519 whole entry): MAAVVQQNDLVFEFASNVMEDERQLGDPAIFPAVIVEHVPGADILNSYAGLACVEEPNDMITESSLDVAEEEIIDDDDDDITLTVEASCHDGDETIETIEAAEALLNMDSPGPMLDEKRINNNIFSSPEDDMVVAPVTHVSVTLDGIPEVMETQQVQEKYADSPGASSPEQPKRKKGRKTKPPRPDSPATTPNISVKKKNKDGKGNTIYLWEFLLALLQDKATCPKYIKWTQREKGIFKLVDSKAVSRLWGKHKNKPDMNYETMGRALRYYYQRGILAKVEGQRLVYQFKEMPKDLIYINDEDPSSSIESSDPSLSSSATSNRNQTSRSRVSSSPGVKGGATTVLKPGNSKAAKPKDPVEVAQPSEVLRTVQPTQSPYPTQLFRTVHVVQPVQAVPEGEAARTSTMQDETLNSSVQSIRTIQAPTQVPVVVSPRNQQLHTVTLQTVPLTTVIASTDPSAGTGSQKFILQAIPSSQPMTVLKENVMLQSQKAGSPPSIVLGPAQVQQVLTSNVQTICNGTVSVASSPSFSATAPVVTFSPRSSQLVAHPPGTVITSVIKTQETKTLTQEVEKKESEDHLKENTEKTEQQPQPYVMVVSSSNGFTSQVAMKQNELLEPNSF
# Chain of ELF4 (Q99607 whole entry): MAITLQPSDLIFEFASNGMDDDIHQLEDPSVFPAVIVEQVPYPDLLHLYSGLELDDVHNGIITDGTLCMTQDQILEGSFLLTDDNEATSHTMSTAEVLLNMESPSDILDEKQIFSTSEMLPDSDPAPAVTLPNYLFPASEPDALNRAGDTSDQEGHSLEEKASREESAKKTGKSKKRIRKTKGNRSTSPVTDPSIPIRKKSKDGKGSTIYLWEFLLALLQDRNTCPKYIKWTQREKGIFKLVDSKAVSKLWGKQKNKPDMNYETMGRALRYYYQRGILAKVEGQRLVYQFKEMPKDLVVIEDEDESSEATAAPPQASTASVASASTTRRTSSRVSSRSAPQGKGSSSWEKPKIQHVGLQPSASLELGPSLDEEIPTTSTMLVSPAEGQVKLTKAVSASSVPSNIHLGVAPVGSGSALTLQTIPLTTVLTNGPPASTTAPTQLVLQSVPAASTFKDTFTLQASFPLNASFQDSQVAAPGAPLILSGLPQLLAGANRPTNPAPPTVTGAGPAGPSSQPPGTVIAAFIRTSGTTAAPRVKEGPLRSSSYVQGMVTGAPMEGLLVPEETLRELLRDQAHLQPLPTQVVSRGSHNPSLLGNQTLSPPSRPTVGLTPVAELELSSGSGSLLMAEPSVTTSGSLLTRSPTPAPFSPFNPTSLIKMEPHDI
# Chain of ETV5 (P41161 whole entry): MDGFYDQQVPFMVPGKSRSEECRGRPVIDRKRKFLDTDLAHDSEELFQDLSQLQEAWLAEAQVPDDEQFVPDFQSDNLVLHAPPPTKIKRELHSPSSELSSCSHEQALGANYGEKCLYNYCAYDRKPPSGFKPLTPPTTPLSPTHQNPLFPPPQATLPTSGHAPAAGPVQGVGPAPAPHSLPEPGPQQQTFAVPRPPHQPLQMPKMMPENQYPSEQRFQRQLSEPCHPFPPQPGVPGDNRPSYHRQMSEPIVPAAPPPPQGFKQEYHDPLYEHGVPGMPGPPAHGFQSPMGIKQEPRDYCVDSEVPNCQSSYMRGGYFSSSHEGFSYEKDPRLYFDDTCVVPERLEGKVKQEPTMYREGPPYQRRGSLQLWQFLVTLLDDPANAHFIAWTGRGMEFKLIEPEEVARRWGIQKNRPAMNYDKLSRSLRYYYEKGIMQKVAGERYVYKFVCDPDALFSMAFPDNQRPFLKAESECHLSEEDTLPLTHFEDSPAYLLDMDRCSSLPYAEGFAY
# Chain of SPIB (Q01892 whole entry): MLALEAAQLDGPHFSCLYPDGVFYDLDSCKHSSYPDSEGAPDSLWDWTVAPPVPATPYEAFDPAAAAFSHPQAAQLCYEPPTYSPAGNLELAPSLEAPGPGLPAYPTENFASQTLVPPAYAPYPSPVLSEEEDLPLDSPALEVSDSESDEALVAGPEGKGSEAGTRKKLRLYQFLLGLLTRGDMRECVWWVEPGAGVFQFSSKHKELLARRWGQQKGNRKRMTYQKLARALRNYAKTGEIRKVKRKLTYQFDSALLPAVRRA
# Chain of HSF1 (Q00613 whole entry): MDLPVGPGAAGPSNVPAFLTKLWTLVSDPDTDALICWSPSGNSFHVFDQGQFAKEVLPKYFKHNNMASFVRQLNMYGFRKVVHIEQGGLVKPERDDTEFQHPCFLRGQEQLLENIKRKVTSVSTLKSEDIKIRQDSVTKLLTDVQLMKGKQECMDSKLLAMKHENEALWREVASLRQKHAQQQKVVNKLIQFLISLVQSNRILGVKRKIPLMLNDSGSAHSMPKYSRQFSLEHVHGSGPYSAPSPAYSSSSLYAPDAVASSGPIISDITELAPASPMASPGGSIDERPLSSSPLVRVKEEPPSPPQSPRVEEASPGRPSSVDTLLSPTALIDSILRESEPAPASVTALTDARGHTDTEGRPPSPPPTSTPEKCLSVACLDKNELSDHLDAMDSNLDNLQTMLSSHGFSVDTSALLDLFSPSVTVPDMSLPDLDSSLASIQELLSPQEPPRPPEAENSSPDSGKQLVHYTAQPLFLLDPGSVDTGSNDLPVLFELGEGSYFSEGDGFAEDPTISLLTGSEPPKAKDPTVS
# Chain of ETV1 (P50549 whole entry): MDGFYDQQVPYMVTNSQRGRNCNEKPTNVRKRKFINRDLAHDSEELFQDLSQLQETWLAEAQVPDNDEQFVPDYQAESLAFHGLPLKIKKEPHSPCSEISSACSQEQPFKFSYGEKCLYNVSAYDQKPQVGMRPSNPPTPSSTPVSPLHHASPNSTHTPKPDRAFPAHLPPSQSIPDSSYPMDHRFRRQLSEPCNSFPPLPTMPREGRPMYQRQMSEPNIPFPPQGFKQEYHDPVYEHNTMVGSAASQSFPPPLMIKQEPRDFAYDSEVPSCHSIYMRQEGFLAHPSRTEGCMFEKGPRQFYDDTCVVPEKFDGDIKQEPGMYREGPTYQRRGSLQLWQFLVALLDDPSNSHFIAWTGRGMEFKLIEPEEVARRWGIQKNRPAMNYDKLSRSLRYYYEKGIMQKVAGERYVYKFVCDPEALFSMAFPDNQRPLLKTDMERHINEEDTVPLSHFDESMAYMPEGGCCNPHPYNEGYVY
sequence,measurement,setting,value
CACTGG,binding signal,FLI1,"1.15 fold enrichment (6-mer frequency, TF over GST control)"
same,binding signal,ELK1,"1.07 fold enrichment (6-mer frequency, TF over GST control)"
same,binding signal,GABPA,"1.15 fold enrichment (6-mer frequency, TF over GST control)"
same,binding signal,ERG,"1.12 fold enrichment (6-mer frequency, TF over GST control)"
same,binding signal,ELF1,"1.17 fold enrichment (6-mer frequency, TF over GST control)"
same,binding signal,EHF,"1.05 fold enrichment (6-mer frequency, TF over GST control)"
same,binding signal,SPI1,"1.03 fold enrichment (6-mer frequency, TF over GST control)"
same,binding signal,SPIB,"1.11 fold enrichment (6-mer frequency, TF over GST control)"
same,binding signal,ELK3,"1.02 fold enrichment (6-mer frequency, TF over GST control)"
same,binding signal,FEV,"1.07 fold enrichment (6-mer frequency, TF over GST control)"
same,binding signal,ETV5,"1.13 fold enrichment (6-mer frequency, TF over GST control)"
same,binding signal,HSF1,"1.16 fold enrichment (6-mer frequency, TF over GST control)"
same,binding signal,SPIC,"1.24 fold enrichment (6-mer frequency, TF over GST control)"
same,binding signal,ELF4,"1.04 fold enrichment (6-mer frequency, TF over GST control)"
same,binding signal,ELK4,"1.05 fold enrichment (6-mer frequency, TF over GST control)"
same,binding signal,ETV2,"1.22 fold enrichment (6-mer frequency, TF over GST control)"
same,binding signal,ELF3,"1.11 fold enrichment (6-mer frequency, TF over GST control)"
same,binding signal,ETV1,"1.22 fold enrichment (6-mer frequency, TF over GST control)"
